This is an account of results in PubChem BioAssay.

The nature of assay [1]: antimalarial activity against Dd2 strain (AID 2302;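 active = growth inhibition above 50% at the single 2 µM test dose, taken to imply half-maximal potency below 2 µM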;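 note: 0% = DMSO untreated growth and 100% = chloroquine plus artemisinin killed control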). Conditions: P. falciparum Dd2 in RBCs, LDH growth readout, 72 h; at 2 µM; stronger effect = higher value.
The nature of assay [2]: HepG2 cytotoxicity, primary screen, cytotoxicity control for P. falciparum antimalarial project, cell-based, ATP luminescence (AID 2303;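 active = inhibition above 50%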;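 note: 0% = DMSO wells and 100% = digitonin-killed cells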). To be noted: HepG2 viability, 24-48 h, at 10 µM, stronger effect = higher value.
Assay [3] concerns the target L-lactate dehydrogenase (Plasmodium falciparum (isolate CDC / Honduras)) (UniProt Q27743). The experiment in a line: PfLDH activity inhibition – cell lysate, 3D7 strain, counter-screen for P. falciparum growth inhibition project (AID 2304).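 Note: 0% = vehicle and 100% = reference inhibitor.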 To be noted: P. falciparum 3D7 crude extract, LDH APAD/NBT absorbance; at 2 µM; stronger effect = higher value. For orientation: A counterscreen serves to expose hits that act by an unwanted route or on another target.

Assay [4] in a line: inhibition of 3D7 malaria parasite growth – strain 3D7 (AID 2306).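 Note: 0% = DMSO wells and 100% = chloroquine plus artemisinin control wells.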 To be noted: P. falciparum 3D7 erythrocytic growth, LDH absorbance, 72 h; at 2 µM; stronger effect = higher value.
In assay [5] the target is Calcium-dependent protein kinase 1 (Plasmodium falciparum (isolate 3D7)) (UniProt P62344). The experiment in a line: PfCDPK1 kinase inhibitors, biochemical, TCAMS library (AID 1159585; cut-off not given, nearly all actives have IC50 up to about 0.98 µM;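 note: inhibitors leave more ATP so luminescence rises with inhibition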). Conditions: recombinant PfCDPK1, Kinase-Glo ATP depletion luminescence. (In general: In Kinase-Glo more light means more ATP remaining.)
Sequence of Calcium-dependent protein kinase 1 (Plasmodium falciparum (isolate 3D7)) (P62344 whole entry, looked up): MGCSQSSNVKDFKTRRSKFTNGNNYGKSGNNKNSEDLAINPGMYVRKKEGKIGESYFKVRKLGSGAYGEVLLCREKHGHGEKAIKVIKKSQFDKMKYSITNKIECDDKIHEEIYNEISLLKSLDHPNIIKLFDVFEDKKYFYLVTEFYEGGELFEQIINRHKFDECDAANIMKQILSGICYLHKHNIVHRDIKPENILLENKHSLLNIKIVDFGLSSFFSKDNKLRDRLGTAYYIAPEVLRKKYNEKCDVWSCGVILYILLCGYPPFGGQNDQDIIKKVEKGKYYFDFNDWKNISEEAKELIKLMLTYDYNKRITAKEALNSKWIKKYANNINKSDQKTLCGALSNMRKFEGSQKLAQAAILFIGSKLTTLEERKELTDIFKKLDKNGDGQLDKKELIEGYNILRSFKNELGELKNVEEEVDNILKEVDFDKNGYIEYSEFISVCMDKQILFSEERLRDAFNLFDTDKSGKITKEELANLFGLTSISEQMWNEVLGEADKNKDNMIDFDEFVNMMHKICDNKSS
Assay [6] deals with Plasmodium falciparum protein kinase 6 (PK6, PF3D7_1337100) (UniProt Q8IDW1). The experiment in a line: PfPK6 kinase inhibitors, biochemical, TCAMS library (AID 1159586). Conditions: recombinant PfPK6, Kinase-Glo ATP depletion luminescence.
Sequence of Plasmodium falciparum protein kinase 6 (PK6, PF3D7_1337100) (Q8IDW1 1-305): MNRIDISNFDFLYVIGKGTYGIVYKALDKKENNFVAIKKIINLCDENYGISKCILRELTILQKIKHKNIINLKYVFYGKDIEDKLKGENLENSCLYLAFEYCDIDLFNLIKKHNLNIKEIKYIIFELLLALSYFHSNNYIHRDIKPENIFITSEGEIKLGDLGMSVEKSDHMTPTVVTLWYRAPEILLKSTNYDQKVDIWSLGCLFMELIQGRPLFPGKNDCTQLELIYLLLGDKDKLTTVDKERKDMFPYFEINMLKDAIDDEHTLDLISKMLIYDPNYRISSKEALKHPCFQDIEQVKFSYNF
Assay [7] deals with Protein kinase 7 (PK7), Plasmodium falciparum 3D7 (PF3D7_0213400) (UniProt Q7YTF7). The experiment in a line: inhibition of Plasmodium PK7 catalytic activity – biochemical, TCAMS antimalarial set, Kinase-Glo luminescence (AID 1159587). Conditions: recombinant PfPK7, Kinase-Glo ATP depletion luminescence.
Sequence of Protein kinase 7 (PK7), Plasmodium falciparum 3D7 (PF3D7_0213400) (Q7YTF7 1-343): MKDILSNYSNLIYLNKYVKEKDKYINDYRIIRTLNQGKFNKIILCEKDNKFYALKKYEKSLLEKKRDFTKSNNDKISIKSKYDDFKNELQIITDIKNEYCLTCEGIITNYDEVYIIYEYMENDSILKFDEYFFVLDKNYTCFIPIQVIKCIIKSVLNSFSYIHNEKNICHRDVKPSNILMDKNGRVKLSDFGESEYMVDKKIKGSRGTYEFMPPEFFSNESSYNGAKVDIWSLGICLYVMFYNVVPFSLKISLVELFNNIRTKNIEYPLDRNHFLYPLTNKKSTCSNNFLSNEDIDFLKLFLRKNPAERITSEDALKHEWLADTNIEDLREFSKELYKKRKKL
Assay [8] deals with Calcium-dependent protein kinase 4 (Plasmodium falciparum (isolate 3D7)) (UniProt Q8IBS5). The assay can be described thus: PfCDPK4 kinase inhibitors, biochemical, TCAMS library (AID 1159588; cut-off not given, nearly all actives have IC50 up to about 0.91 µM). To be noted: recombinant PfCDPK4, Kinase-Glo ATP depletion luminescence.
Sequence of Calcium-dependent protein kinase 4 (Plasmodium falciparum (isolate 3D7)) (Q8IBS5 whole entry, looked up): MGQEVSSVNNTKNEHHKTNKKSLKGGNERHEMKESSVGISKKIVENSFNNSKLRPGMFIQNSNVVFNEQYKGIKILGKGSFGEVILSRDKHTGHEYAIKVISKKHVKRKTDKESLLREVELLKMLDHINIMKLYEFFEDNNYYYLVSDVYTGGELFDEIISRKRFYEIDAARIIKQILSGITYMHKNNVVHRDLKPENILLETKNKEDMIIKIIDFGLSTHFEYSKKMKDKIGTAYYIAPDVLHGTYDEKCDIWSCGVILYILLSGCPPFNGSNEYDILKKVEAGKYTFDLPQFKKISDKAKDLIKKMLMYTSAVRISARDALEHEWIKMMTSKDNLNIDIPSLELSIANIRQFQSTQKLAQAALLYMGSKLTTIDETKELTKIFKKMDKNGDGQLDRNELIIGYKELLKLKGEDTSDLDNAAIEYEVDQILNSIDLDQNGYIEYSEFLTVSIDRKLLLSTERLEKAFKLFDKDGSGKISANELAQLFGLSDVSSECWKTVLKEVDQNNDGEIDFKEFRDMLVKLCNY

Values without a mark were called inactive. For some of these results: Potency and affinity values are given separately. Active and inactive are the calls of the source. Unless noted, the rule behind the calls is not given here.

Sequence of L-lactate dehydrogenase (Plasmodium falciparum (isolate CDC / Honduras)) (Q27743 whole entry, looked up): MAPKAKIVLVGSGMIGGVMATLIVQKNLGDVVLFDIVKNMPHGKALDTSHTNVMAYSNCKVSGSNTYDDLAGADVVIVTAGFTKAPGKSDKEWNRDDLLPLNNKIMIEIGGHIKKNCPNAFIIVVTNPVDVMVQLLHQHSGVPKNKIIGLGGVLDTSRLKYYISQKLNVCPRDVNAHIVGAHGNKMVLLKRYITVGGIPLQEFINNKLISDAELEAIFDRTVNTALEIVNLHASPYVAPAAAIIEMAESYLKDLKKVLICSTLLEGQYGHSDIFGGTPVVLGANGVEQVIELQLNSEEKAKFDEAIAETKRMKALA

With `O=C(Cc1cnc[nH]1)Nc1cccc(-c2cccc(-c3nc4ccccc4[nH]3)c2)c1`, the growth inhibition in assay [1] is 60% (active); in assay [4], 97% (active). The inhibition (usually the change of the read-out against control, counted positive when it falls) was 24% in assay [2] and -2% in assay [3]. Further, the result in assay [5], in assay [6], in assay [7] and in assay [8] was inactive.

As for `O=C(c1ccc(-c2ccccn2)s1)N1CCc2cc3nccc(N4CCN5CCC[C@H]5C4)c3cc21`, the growth inhibition is 49% in assay [1] and 96% (active) in assay [4]. For the same compound, the inhibition in assay [2] is -15%; in assay [3], -4%. In addition, the outcome in assay [5], in assay [6], in assay [7] and in assay [8] was inactive.

On to `COc1ccc(NC(=O)c2cc(NC(=O)C3(N)CC3)c(=O)n(Cc3ccc(C(N)=O)cc3)c2)cc1`, for which the growth inhibition in assay [1] is 72% (active); in assay [4] it was 95% (active). Further, the inhibition in assay [2] is 21%; in assay [3], 3%. The outcome in assay [5], in assay [6], in assay [7] and in assay [8] was inactive.

For the compound `CS(=O)(=O)Nc1ccc2[nH]cc(C3CCN(CC(O)C4CCN(C(=O)/C=C/c5ccc(Cl)c(Cl)c5)CC4)CC3)c2c1` (stereo not given), the growth inhibition in assay [1] was -10%; in assay [4] it was 101% (active). Moreover, the values for the inhibition in assay [2] and in assay [3] were 28% and -3%, respectively. The result in assay [5], in assay [6], in assay [7] and in assay [8] was inactive.

As for `COc1ccc(-c2ccc(NC(=O)c3ccc(Cl)cc3)cc2)cc1CN(C)CCN(C)C`, the growth inhibition was 61% (active) in assay [1] and 97% (active) in assay [4]. Moreover, the inhibition in assay [2] is 37%; in assay [3] it was -2%. Moreover, the outcome in assay [5], in assay [6], in assay [7] and in assay [8] was inactive.

Take `COc1ccc(CCc2ccc(-c3c(C)[nH]c(C)c(Cl)c3=O)cc2)cc1`: the growth inhibition in assay [1] was 97% (active); in assay [4], 98% (active). Moreover, the inhibition was -3% in assay [2] and 3% in assay [3]. Moreover, the result in assay [5], in assay [6], in assay [7] and in assay [8] was inactive.

On to `c1ccc2c(CNc3nc(NCC4CCCCC4)nc4nc[nH]c34)cccc2c1`, for which the results for the growth inhibition in assay [1] and in assay [4] were 44% and 89% (active), respectively. Further, the inhibition in assay [2] and in assay [3] was -2% in each case. For the same compound, the result in assay [5], in assay [6], in assay [7] and in assay [8] was inactive.

On to `CN1CCN(c2ccnc3ccc(NC(=O)Nc4ccc(Cl)c(Cl)c4)cc23)CC1`, for which the growth inhibition in assay [1] is 17%; in assay [4], 97% (active). Also, the inhibition in assay [2] is 0%; in assay [3], -4%. Moreover, the result in assay [5], in assay [6], in assay [7] and in assay [8] was inactive.

As to `CCCCCCN1CCN(Cc2cccc(NC(=O)c3cc4ccccc4s3)c2)CC1`, the growth inhibition in assay [1] is 68% (active); in assay [4], 93% (active). Moreover, the inhibition was 20% in assay [2] and -1% in assay [3]. Further, the outcome in assay [5], in assay [6], in assay [7] and in assay [8] was inactive.

Regarding `Cc1cc(C(=O)Nc2ccc3c(c2)CCN3C2CCN(Cc3ccc(O)cc3)C2)no1` (stereo not given), the growth inhibition is 86% (active) in assay [1] and 95% (active) in assay [4]. The results for the inhibition in assay [2] and in assay [3] were 3% and -1%, respectively. Further, the outcome in assay [5], in assay [6], in assay [7] and in assay [8] was inactive.

For the compound `CN(C)CCN(C)Cc1cccc(-c2ccc3c(Nc4ccc(F)cc4Cl)ccnc3c2)c1`, the growth inhibition in assay [1] was 100% (active); in assay [4], 101% (active). The values for the inhibition in assay [2] and in assay [3] were 53% (active) and 0%, respectively. The result in assay [5], in assay [6], in assay [7] and in assay [8] was inactive.

In the case of `CCN1CCN(C(=O)NC(C(=O)N(C)Cc2ccc(-c3ccc(C(F)(F)F)cc3)cc2)c2cccs2)C(=O)C1=O` (stereo not given), the growth inhibition in assay [1] is 95% (active); in assay [4], 99% (active). The inhibition is -5% in assay [2] and -1% in assay [3]. Moreover, the outcome in assay [5], in assay [6], in assay [7] and in assay [8] was inactive.

On to `CCC1CN(S(=O)(=O)c2ccc3c(c2)NC(=O)CC(=O)N3)c2cc(Cl)ccc2O1` (stereo not given), for which the growth inhibition in assay [1] is 65% (active); in assay [4], 99% (active). Moreover, the results for the inhibition in assay [2] and in assay [3] were -9% and -5%, respectively. Further, the result in assay [5], in assay [6], in assay [7] and in assay [8] was inactive.

For the compound `Cc1cc(N[C@@H](Cc2ccccc2)C(=O)Nc2ccccc2)nc(NCCc2ccccn2)n1`, the results for the growth inhibition in assay [1] and in assay [4] were 50% (active) and 97% (active), respectively. Further, the values for the inhibition in assay [2] and in assay [3] were -3% and -1%, respectively. Moreover, the outcome in assay [5], in assay [6], in assay [7] and in assay [8] was inactive.

On to `CC1(C)N=C(N)N=C(N)N1OCc1cc(Cl)c(Cl)cc1CON1C(N)=NC(N)=NC1(C)C`, for which the growth inhibition in assay [1] was 100% (active); in assay [4], 98% (active). Also, the figures for the inhibition in assay [2] and in assay [3] were 36% and 4%, respectively. Besides, the outcome in assay [5], in assay [6], in assay [7] and in assay [8] was inactive.

In the case of `Cc1cc(CN2CCC(N3CC(c4ccccc4)(c4ccccc4)OCC3=O)C2)ccc1O` (stereo not given), the growth inhibition in assay [1] is 52% (active); in assay [4], 89% (active). Moreover, the inhibition in assay [2] and in assay [3] was 3% in each case. Moreover, the result in assay [5], in assay [6], in assay [7] and in assay [8] was inactive.

For the compound `COc1ccc(C2CC(c3ccccc3O)=NN2C(=O)c2ccco2)cc1OC` (stereo not given), the growth inhibition in assay [1] is 68% (active); in assay [4] it was 96% (active). Also, the inhibition was 11% in assay [2] and 1% in assay [3]. In addition, the outcome in assay [5], in assay [6], in assay [7] and in assay [8] was inactive.

As to `COc1cccc(-c2cc(C(=O)NC3CCC(N4CCC(c5ccccc5C)CC4)CC3)[nH]n2)c1` (stereo not given), the growth inhibition is 58% (active) in assay [1] and 99% (active) in assay [4]. In addition, the inhibition is 60% (active) in assay [2] and -2% in assay [3]. The outcome in assay [5], in assay [6], in assay [7] and in assay [8] was inactive.

With `COc1ccc(NC(=O)NC2CCN(CCCCCNC(=O)/C=C/c3ccc(Cl)c(Cl)c3)CC2)cc1`, the growth inhibition in assay [1] was 1%; in assay [4], 96% (active). The inhibition in assay [2] was 5%; in assay [3], 0%. In addition, the result in assay [5], in assay [6], in assay [7] and in assay [8] was inactive.

For the compound `COc1cc(OC)cc(C(=O)Nc2ccc(Nc3nc(C)cc(N(C)C)n3)cc2)c1`, the values for the growth inhibition in assay [1] and in assay [4] were 90% (active) and 100% (active), respectively. Further, the inhibition in assay [2] is 11%; in assay [3], 1%. Also, the outcome in assay [5], in assay [6], in assay [7] and in assay [8] was inactive.
